{"source": "PubChem BioAssay AID687016", "about": "(The Scripps Research Institute Molecular Screening Center, 2013)", "note": "The campaign covered roughly 370,000 compounds. About 2,800 (0.76%) were called active. The sample as a whole holds a higher share of actives than the screen did. Unmarked numbers belong to inactive results. No stated cut-off is given here; in the data, active means inhibition above about 21%; inactive means the rest."}
{"target": "E3 ubiquitin-protein ligase UHRF1 (Homo sapiens) (UniProt Q96T88)", "sequence (Q96T88 whole entry, looked up, the tested form may be a part)": "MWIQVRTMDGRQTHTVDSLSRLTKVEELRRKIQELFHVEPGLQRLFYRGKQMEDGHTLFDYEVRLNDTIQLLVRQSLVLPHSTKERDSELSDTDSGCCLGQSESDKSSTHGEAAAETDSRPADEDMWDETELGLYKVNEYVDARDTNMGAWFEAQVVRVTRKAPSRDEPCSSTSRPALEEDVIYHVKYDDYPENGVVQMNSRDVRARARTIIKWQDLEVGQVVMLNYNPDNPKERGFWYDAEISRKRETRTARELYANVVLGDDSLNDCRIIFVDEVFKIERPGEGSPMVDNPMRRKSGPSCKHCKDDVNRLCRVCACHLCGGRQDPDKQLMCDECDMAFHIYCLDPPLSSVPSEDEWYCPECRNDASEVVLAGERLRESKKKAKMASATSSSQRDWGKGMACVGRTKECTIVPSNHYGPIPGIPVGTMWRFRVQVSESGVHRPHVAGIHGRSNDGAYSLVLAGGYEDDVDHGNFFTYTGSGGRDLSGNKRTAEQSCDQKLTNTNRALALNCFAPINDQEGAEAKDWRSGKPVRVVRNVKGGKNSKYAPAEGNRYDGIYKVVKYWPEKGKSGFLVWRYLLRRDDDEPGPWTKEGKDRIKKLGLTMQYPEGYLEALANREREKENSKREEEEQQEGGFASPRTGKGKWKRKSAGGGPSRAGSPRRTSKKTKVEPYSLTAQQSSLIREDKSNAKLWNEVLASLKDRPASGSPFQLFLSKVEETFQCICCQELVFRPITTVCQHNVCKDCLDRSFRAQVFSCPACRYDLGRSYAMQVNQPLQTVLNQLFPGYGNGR", "experiment": "UHRF1 methylated DNA binding inhibitors, primary screen, counter-screen for MBD2 inhibitor project, biochemical, TR-FRET, human UHRF1, single concentration (AID 687016);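 further: UHRF1 SRA domain binding a hemimethylated CpG hairpin DNA probe; 0% = median of test compound wells and 100% = reference inhibitor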", "settings": "UHRF1 binding to methylated oligo, at 4.4 µM, hits give high values"}
{"molecule": "CCOc1ccc(-n2c(SCC(=O)Nc3cc(C)c(NC(=O)c4ccccc4)cc3OC)nnc2-c2cccc(Cl)c2)cc1", "inhibition": "-1.29%"}
{"molecule": "COc1ccc(CN2C(=O)N3Cc4cc(OC)ccc4C3CS2(=O)=O)cc1", "note": "(stereo not drawn)", "inhibition": "-0.8%"}
{"molecule": "CS(=O)(=O)c1cccc(-c2ccc3nncn3c2)c1", "inhibition": "4.75%"}
{"molecule": "CCC(NC(=O)C1C2C=CC3(CN(Cc4ccccc4)C(=O)C13)O2)c1ccccc1", "note": "(stereo not drawn)", "inhibition": "0.23%"}
{"molecule": "O=C(CN1CCCCCC1)Nc1ccc(S(=O)(=O)N2CCCCC2)cc1", "inhibition": "62.1% (active)"}
{"molecule": "COc1cc2[nH]c(=S)n(Cc3ccc(C)o3)c(=O)c2cc1OC", "inhibition": "-2.92%"}
{"molecule": "O=C(NCc1ccco1)c1ccc([N+](=O)[O-])cc1Cl", "inhibition": "2.58%"}
{"molecule": "CCC(CO)Nc1cccc2c1S(=O)(=O)N(Cc1cn(Cc3ccccc3C(F)(F)F)nn1)Cc1ccccc1O2", "note": "(stereo not drawn)", "inhibition": "2.09%"}
{"molecule": "CC(c1c[nH]c2ccccc12)c1c(-c2ccccc2)n(C)c2ccccc12", "note": "(stereo not drawn)", "inhibition": "1.29%"}
{"molecule": "CCCSc1ccc([C@H]2N[C@@](Cc3ccccc3)(C(=O)OC)[C@H]3C(=O)N(C)C(=O)[C@@H]23)cc1", "inhibition": "2.8%"}
{"molecule": "Cc1ccc(-c2nn(-c3ccc(F)cc3)cc2C(=O)NCC(c2cccs2)N2CCOCC2)cc1", "note": "(stereo not drawn)", "inhibition": "-1.94%"}
{"molecule": "CCCCN1C(=O)C(CC(=O)NCc2cccs2)CC(C(=O)N2CCOCC2)=C1C", "note": "(stereo not drawn)", "inhibition": "22.9% (active)"}
{"molecule": "COc1cccc(C(=O)NC(=O)Nc2nc(C)cc(C(F)(F)F)n2)c1", "inhibition": "0.01%"}
{"molecule": "CCOC(=O)[C@]12CCCC=C1N(Cc1ccc(OC)cc1)C(=O)[C@@H]2CC(=O)NCc1cccs1", "inhibition": "0.05%"}
{"molecule": "Cc1cnc(C(=O)N2CCCC(C(=O)c3ccc(C(F)(F)F)cc3)C2)cn1", "note": "(stereo not drawn)", "inhibition": "22% (active)"}
{"molecule": "CC[C@@H](CCC(=O)N(c1ccccc1)c1ccccc1)C1CC1", "inhibition": "1.36%"}
{"molecule": "CCCCn1c(N)c(N(CC(C)C)C(=O)c2cnc(C)cn2)c(=O)[nH]c1=O", "inhibition": "-0.01%"}
{"molecule": "O=C(NCc1ccc(Cl)cc1)NCc1ccc(Cl)cc1", "inhibition": "24.9% (active)"}
{"molecule": "CCOC(=O)c1csc(NC(=O)C2CCCN(S(=O)(=O)c3ccc(Cl)s3)C2)n1", "note": "(stereo not drawn)", "inhibition": "0.11%"}
{"molecule": "CN(CC#CCC(c1ccccc1)c1ccccc1)C(C)(C)C", "inhibition": "-0.47%"}
{"molecule": "COC(=O)[C@]1(C#N)CC(=O)N(CC2CCCCC2)[C@@H]1c1ccccc1", "inhibition": "5.42%"}
{"molecule": "COc1ccccc1Cc1c(-c2ccc(Cl)cc2)nc2ccc(Cl)cn12", "inhibition": "-0.13%"}
{"molecule": "Cc1nc(CNc2ncnc3ccc(-c4ccc5c(c4)OCO5)cc23)cs1", "inhibition": "-2.89%"}
{"molecule": "COc1ccc(C(=O)N2CCC(C(=O)Nc3ccc(C)cc3)CC2)cc1", "inhibition": "98.2% (active)"}
{"molecule": "Cc1cc(NC(=O)COC(=O)COc2ccc(Cl)cc2C)c([N+](=O)[O-])cc1C", "inhibition": "23% (active)"}
{"molecule": "O=C(NCc1cccs1)C1CCN(S(=O)(=O)c2ccccc2[N+](=O)[O-])CC1", "inhibition": "4.97%"}
{"molecule": "Cc1c(C=O)n(C)n(-c2ccccc2)c1=O", "inhibition": "25.1% (active)"}
{"molecule": "COC(=O)[C@]12C[C@H](CC(=O)N3CCOCC3)C(=O)N(Cc3ccc(Cl)cc3Cl)C1=C[C@H](C(C)C)O[C@@H]2C1CC1", "inhibition": "-0.21%"}
{"molecule": "CN1C[C@]2(C=C3CCCCC3n3c(=O)n(-c4ccccc4)c(=O)n32)N=C1NC(=O)c1ccccc1", "note": "(stereo partly drawn)", "inhibition": "-2.02%"}
{"molecule": "Cc1ccc(NC(=O)Cc2cccc(F)c2)c(S(=O)(=O)N2CCOCC2)c1", "inhibition": "0.9%"}
{"molecule": "O=C(CCCCCN1C(=O)C2C3C=CC(C3)C2C1=O)Nc1ccccn1", "note": "(stereo not drawn)", "inhibition": "-0.7%"}
{"molecule": "O=C(CSc1nnc(-c2ccccn2)n1-c1ccccc1)Nc1ccc2cn[nH]c2c1", "inhibition": "-1.24%"}
{"molecule": "Fc1cccc(Cc2c(-c3ccc(Cl)cc3)nc3ccc(Cl)cn23)c1", "inhibition": "26.5% (active)"}
{"molecule": "COc1ccc(N2CCN(CCNS(=O)(=O)c3ccc(Cl)s3)CC2)cc1", "inhibition": "-0.57%"}
{"molecule": "CC(C)C(C#CC1CC1)N(Cc1ccc2c(c1)OCO2)C(N)=NC(=O)/C=C/c1cccc(C(F)(F)F)c1", "note": "(stereo not drawn)", "inhibition": "-0.23%"}
{"molecule": "CCOC(=O)[C@]12CCCC=C1N(Cc1ccc(OC)cc1)C(=O)[C@@H]2CC(=O)N1CCOCC1", "inhibition": "-0.91%"}
{"molecule": "C[C@@H]1CN([C@@H](C)CO)C(=O)c2cccc(NC(=O)Nc3cccc4ccccc34)c2O[C@H]1CN(C)S(=O)(=O)c1ccccc1F", "inhibition": "-3.8%"}
{"molecule": "COC(=O)[C@]12C[C@H](CC(=O)NCc3cccc4ccccc34)C(=O)N(CCc3ccc(OC)c(OC)c3)C1=C[C@H](C1CCCC1)O[C@@H]2C", "inhibition": "0%"}
{"molecule": "CC(C)CNC(=O)OCc1cn(Cc2ccc(F)cc2)nn1", "inhibition": "3.53%"}
{"molecule": "Cc1cc(=O)[nH]c(SCC(=O)Nc2ccc(F)cc2F)n1", "inhibition": "-1.2%"}
{"molecule": "Cc1ccc(NC(=S)NNC(=O)CSc2nnc(SCc3ccccc3Cl)s2)cc1", "inhibition": "-10.8%"}
{"molecule": "Cc1ccccc1NC(=O)COC(=O)c1ccc(Sc2ncn[nH]2)c([N+](=O)[O-])c1", "inhibition": "-0.88%"}
{"molecule": "COc1ccc(CSc2nnc(SCC(=O)Nc3ccccc3C(F)(F)F)s2)cc1", "inhibition": "2.07%"}
{"molecule": "COc1ccc(/C=C2\\CC3(OC(C)=O)CCCN2C3)cc1", "note": "(stereo not drawn)", "inhibition": "-2.63%"}
{"molecule": "Nn1c(SCC(=O)Nc2cccc3ccccc23)nnc1-c1cc(-c2ccc(F)cc2)n[nH]1", "inhibition": "-1.05%"}
{"molecule": "CC(C)CNc1cccc2c1S(=O)(=O)N(Cc1cn(Cc3ccccc3C(F)(F)F)nn1)Cc1ccccc1O2", "inhibition": "1.83%"}
{"molecule": "COP(=O)(O)CNC(=O)OCc1ccccc1", "inhibition": "-1.09%"}
{"molecule": "CCN(Cc1ccccc1)C(=O)CSc1nc(C)cc2c1C(=O)OC2", "inhibition": "26% (active)"}
{"molecule": "CCOC(=O)[C@]12CCCCC/C=C\\1N(Cc1ccc(OC)cc1)C(=O)[C@H]2CC(=O)NCCCN1CCCC1=O", "inhibition": "-0.93%"}
{"molecule": "CC1CCN(C(=O)c2ncn3c2C(=O)N[C@@H](C)C3)CC1", "inhibition": "22.7% (active)"}
{"molecule": "COc1cc(/C=C/C(=O)n2cnc3ccccc32)cc(OC)c1OC", "inhibition": "1.6%"}
{"molecule": "COc1ccccc1C1=CC(=O)C[C@H](c2ccc(F)cc2)C1", "inhibition": "1.8%"}
{"molecule": "CN(C)CCNC(=O)c1ccc(Cl)c2cc3ccccc3nc12", "inhibition": "30.7% (active)"}
